Compounds with a hit are over-represented: about 1.3% of the library has one in this group of screens.
COUP-TFII inh – NR2F2 (human) inhibition, primary screen. P24468. HEK293T NGFI-A luciferase reporter, luminescence. inhibition, % at 8.6 µM. actives 0.7% (n = 370,000). AID 686940;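 active = inhibition above a per-plate cutoff, mean inhibition of test wells between control levels plus 3 SD, cut at about 38% in these data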;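 note: cells cotransfected with COUP-TFII expression vector driving the NGFI-A reporter; 0% = median of COUP-TF2 test wells and 100% = reporter-only cells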
Target sequence (P24468 whole entry, looked up): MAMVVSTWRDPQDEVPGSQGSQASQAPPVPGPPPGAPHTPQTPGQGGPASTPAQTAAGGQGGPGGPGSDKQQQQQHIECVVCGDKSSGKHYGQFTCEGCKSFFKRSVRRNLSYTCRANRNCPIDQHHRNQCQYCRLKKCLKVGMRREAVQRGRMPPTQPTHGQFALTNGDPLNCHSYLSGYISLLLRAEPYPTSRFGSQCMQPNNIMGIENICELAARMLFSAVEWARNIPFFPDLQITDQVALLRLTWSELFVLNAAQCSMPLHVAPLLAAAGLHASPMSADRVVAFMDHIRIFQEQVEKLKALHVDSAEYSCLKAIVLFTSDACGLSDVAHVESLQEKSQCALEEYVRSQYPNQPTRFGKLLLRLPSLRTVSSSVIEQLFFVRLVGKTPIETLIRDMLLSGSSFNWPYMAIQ
NCOA1 inh – human NCOA1 inhibition; Q15788; HEK293 GAL4-SRC1 luciferase reporter, luminescence; inhibition, % at 3.6 µM; actives 0.12% (n = 360,000); AID 588354;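 active = inhibition above the campaign mean plus 3 SD, with each screening campaign given its own cutoff, cut at about 60% in these data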;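 note: 0% = DMSO treated cells and 100% = gossypol at 36 µM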
NCOA2 inhibitor – human SRC2 (NCOA2) inhibition; actives 0.17% (n = 370,000); inhibition, % at 9 µM; HEK293 GAL4-SRC2 luciferase reporter, luminescence; Q15596; AID 651957;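 active = inhibition above the mean inhibition of all tested compounds plus 3 SD, set per campaign, cut at about 52% in these data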;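 note: 0% = DMSO treated cells and 100% = cells given Gossypol at 36 µM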
NR5A2 inv ag – inverse agonists of human LRH-1 (NR5A2); O00482; HEK293T StAR-luciferase reporter, LRH-1 transfected, 24 h; inhibition, % at 3.6 µM; actives 0.13% (n = 360,000); AID 602396;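 active = inhibition above the mean inhibition of all tested compounds plus 3 SD, cut at about 73% in these data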;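 note: 0% = DMSO wells and 100% = reporter-only cells lacking LRH-1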
Gli-Sufu block – blocks Gli-Sufu signaling in a luciferase reporter; Sufu-KO-LIGHT fibroblasts, Gli luciferase reporter luminescence; inhibition, % at 5 µM; actives 0.74% (n = 340,000); AID 588413;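 active = inhibition above about 55%, limit read from the data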;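 note: 0% = DMSO-treated cells and 100% = wells with medium but no cells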
SRC3 inh – inhibits human SRC3 coactivator. Q9Y6Q9. HEK293 GAL4-SRC3 luciferase reporter, luminescence. inhibition, % at 3.6 µM. actives 0.17% (n = 360,000). AID 588352;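 active = inhibition above a per-campaign cutoff, the mean of all compounds plus 3 SD, cut at about 60% in these data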;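 note: 0% = DMSO-treated cells and 100% = gossypol-treated cells at 36 µM; higher means less SRC3-driven luciferase light from the GAL4 reporter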
Gli-Sufu confirm – confirmation of Gli-SUFU pathway antagonists. shares compounds with Gli-Sufu block. actives 40% (n = 2,500). Sufu-KO-LIGHT cells, Gli luciferase reporter, luminescence. inhibition, % at 5 µM;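 active = mean inhibition at 5 µM reaching about 45%, limit read from the data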;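 note: plate controls were DMSO-treated cells for no effect and wells lacking cells for full effect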
Gli cytotox – counter-screen for Gli-SUFU antagonists: cytotoxicity. cytotoxicity, % at 5 µM. shares compounds with Gli-Sufu block. actives 32% (n = 2,500). Sufu-KO-LIGHT cells cytotoxicity, ATP luminescence. AID 651994;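 active = mean cytotoxicity at 5 µM above about 25%, limit read from the data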;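 note: cells exposed to compound overnight for roughly 16 to 18 hours; plate controls were DMSO wells with cells for no effect and medium without cells for full effect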
Wnt3a cs – inhibits Wnt3a reporter, counter-screen for Gli-SUFU antagonists; shares compounds with Gli-Sufu block; Wnt-LIGHT cells, Wnt3a-driven luciferase reporter, luminescence; inhibition, % at 6.25 µM; actives 20% (n = 2,500); AID 651995;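 active = mean inhibition above about 25%, limit read from the data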
* marks the source's active call; other numbers are inactive results.

Results for CSC(=S)N/N=C(\C)c1ccccc1 ?
COUP-TFII inh: -20.1; NCOA1 inh: 10.6; NCOA2 inhibitor: -9.3; NR5A2 inv ag: -3.9; Gli-Sufu block: 72.2*; SRC3 inh: -3.9; Gli-Sufu confirm: 34.1; Gli cytotox: 18.4; Wnt3a cs: -5.0

Results for N=c1ccn2c(n1)O[C@H]1[C@H](O)[C@@H](CO)O[C@H]12 ?
COUP-TFII inh: -8.2; NCOA1 inh: -20.8; NCOA2 inhibitor: 15.6; NR5A2 inv ag: -6.3; Gli-Sufu block: 60.1*; SRC3 inh: -10.4; Gli-Sufu confirm: 45.9*; Gli cytotox: 12.8; Wnt3a cs: 40.6*

Results for CN1C(=O)C[C@@](C#N)(C(=O)NCc2ccc3c(c2)OCO3)[C@H]1c1ccccc1 ?
COUP-TFII inh: -0.5; NCOA2 inhibitor: 4.0

Results for COC(=O)/C(=N\Nc1ccc(Cl)cc1)Sc1nnc(-c2ccc(OC)cc2)n1C ?
COUP-TFII inh: -19.5; NCOA1 inh: 15.7; NCOA2 inhibitor: -7.3; NR5A2 inv ag: 9.5; Gli-Sufu block: 80.3*; SRC3 inh: 15.9; Gli-Sufu confirm: 15.2; Gli cytotox: 23.8; Wnt3a cs: -15.8

Results for NC(=O)CC(NC(=O)c1ccccc1)c1ccc(N2CCCCCCC2)c([N+](=O)[O-])c1 (stereo not drawn) ?
COUP-TFII inh: -4.6; NCOA1 inh: -2.7; NCOA2 inhibitor: -2.3; NR5A2 inv ag: 17.6; Gli-Sufu block: 36.4; SRC3 inh: -3.0

How did Cn1c(=O)c2c(nc(NCc3ccc4c(c3)OCO4)n2Cc2ccc(F)cc2)n(C)c1=O do in these assays?
COUP-TFII inh: 7.1; NCOA1 inh: 10.3; NCOA2 inhibitor: -15.0; NR5A2 inv ag: 28.7; Gli-Sufu block: 53.5; SRC3 inh: -0.9; Gli-Sufu confirm: 43.8; Gli cytotox: 26.8*; Wnt3a cs: 6.5

What do the screens show for `O=C(C1CCN(CCCc2ccccc2)CC1)N(CCc1ccccc1)Cc1ccccc1`?
COUP-TFII inh: 4.7; NCOA1 inh: -9.0; NCOA2 inhibitor: 2.9; NR5A2 inv ag: 3.5; Gli-Sufu block: 56.0*; SRC3 inh: 12.4; Gli-Sufu confirm: 15.2; Gli cytotox: 23.9; Wnt3a cs: -42.9

Results for O=S(=O)(c1ccc2ccccc2c1)N1CCN(C(=S)Nc2ccc(F)c(Cl)c2)CC1 ?
COUP-TFII inh: 6.7; NCOA1 inh: 1.2; NCOA2 inhibitor: -6.0; NR5A2 inv ag: 8.3; Gli-Sufu block: 98.8*; SRC3 inh: 13.6; Gli-Sufu confirm: 15.0; Gli cytotox: 4.3; Wnt3a cs: -3.9

What do the screens show for `CCCCOc1ccc(C(=O)NC2CCCCN(C(C)C)C2=O)cc1` (stereo not drawn)?
COUP-TFII inh: 12.5; NCOA2 inhibitor: 3.5

How did CC(C)(C)C(=O)Nc1cc(S(=O)(=O)N2CCCCC2)ccc1N1CCCCC1 do in these assays?
COUP-TFII inh: 17.2; NCOA1 inh: -5.3; NCOA2 inhibitor: 16.5; NR5A2 inv ag: 9.4; Gli-Sufu block: 54.9; SRC3 inh: 16.9; Gli-Sufu confirm: 26.8; Gli cytotox: 0.4; Wnt3a cs: -17.6

Results for COC(=O)[C@]12C[C@H](CC(=O)N3CCN(C(=O)C4CC4)CC3)C(=O)N(Cc3ccc4c(c3)OCO4)C1=C[C@H](C(C)C)O[C@@H]2C1CC1 ?
COUP-TFII inh: -5.8; NCOA2 inhibitor: -7.7

What do the screens show for `COc1ccc(F)cc1CN1CCN(C(=O)CCC(=O)Nc2nnc(C(C)C)s2)CC1`?
COUP-TFII inh: 7.8; NCOA1 inh: -1.5; NCOA2 inhibitor: -2.6; NR5A2 inv ag: -10.4; Gli-Sufu block: 96.4*; SRC3 inh: 5.2; Gli-Sufu confirm: 13.4; Gli cytotox: 14.7; Wnt3a cs: -13.0

Results for Cc1cc(C)nc(CCNC(=O)CC2C(=O)NCCN2Cc2ccccc2)n1 (stereo not drawn) ?
COUP-TFII inh: -17.5; NCOA1 inh: -26.2; NCOA2 inhibitor: 7.8; NR5A2 inv ag: 8.7; Gli-Sufu block: 52.4; SRC3 inh: -8.3; Gli-Sufu confirm: 21.4; Gli cytotox: -4.5; Wnt3a cs: 2.4

What do the screens show for `CC(C)OCCCNC(=O)c1ccc(CS(=O)(=O)c2cccc(C(F)(F)F)c2)o1`?
COUP-TFII inh: -4.8; NCOA1 inh: 14.8; NCOA2 inhibitor: 8.5; NR5A2 inv ag: 6.5; Gli-Sufu block: 53.6; SRC3 inh: 11.8; Gli-Sufu confirm: 19.2; Gli cytotox: 19.0; Wnt3a cs: -3.6

Results for COCC(=O)N(Cc1ccccc1)c1ccccc1C(=O)Nc1cc(OC)ccc1OC ?
COUP-TFII inh: -4.3; NCOA2 inhibitor: 14.8

What do the screens show for `FC(F)Sc1ccc(-n2c(-c3ccc(Cl)cc3)c[n+]3c2CCC3)cc1`?
COUP-TFII inh: 26.7; NCOA1 inh: -12.5; NCOA2 inhibitor: -20.8; NR5A2 inv ag: 15.9; Gli-Sufu block: 53.4; SRC3 inh: 9.6; Gli-Sufu confirm: 24.1; Gli cytotox: 1.8; Wnt3a cs: -93.5

How did CC12c3ccccc3C(c3ccccc31)C1C(=O)N(c3ccncc3)C(=O)C12 (stereo not drawn) do in these assays?
COUP-TFII inh: -25.8; NCOA1 inh: 7.7; NCOA2 inhibitor: -50.4; NR5A2 inv ag: -4.5; Gli-Sufu block: -5.9; SRC3 inh: 20.4

Results for O=C(CCNC(=O)C1CCN(S(=O)(=O)c2ccc(F)cc2)CC1)NCc1ccc(Cl)cc1 ?
COUP-TFII inh: 8.9; NCOA1 inh: -3.8; NCOA2 inhibitor: 26.6; NR5A2 inv ag: -28.3; Gli-Sufu block: 60.5*; SRC3 inh: 10.7; Gli-Sufu confirm: 13.0; Gli cytotox: 10.8; Wnt3a cs: -9.6

How did C=CCn1c(SCC(=O)O)nnc1-c1ccco1 do in these assays?
COUP-TFII inh: -3.2; NCOA2 inhibitor: -17.6

Results for O=C(NCC1COCCO1)C1CCN(S(=O)(=O)c2cccc3ccccc23)CC1 (stereo not drawn) ?
COUP-TFII inh: -16.8; NCOA2 inhibitor: -1.3

How did COc1ccc(CNCC(O)(c2ccc(F)cc2)c2ccc(F)cc2)cc1OC do in these assays?
COUP-TFII inh: 26.1; NCOA1 inh: 17.8; NCOA2 inhibitor: 13.8; NR5A2 inv ag: 11.2; Gli-Sufu block: 64.5*; SRC3 inh: 26.0; Gli-Sufu confirm: 22.7; Gli cytotox: 36.0*; Wnt3a cs: -41.0
